Screening data (PubChem BioAssay)
Shown are actives, neighbours in structure and some others; about 22% of the full set was active somewhere.
Pf growth 96h: inhibits malaria parasite growth, 96 h; 320,000 tested, 6.9% active; AID 504834; Potency, µM (titrated, usually from 28.7 µM), actives largely listed as inhibitors; P. falciparum luciferase reporter growth, 96 h
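Erythrocytes infected with luciferase-expressing P. falciparum were dispensed at 2% hematocrit and 0.05% parasitemia (final), then incubated with compounds 96 hours at 37 C in 5% CO2. Luminescence after detection reagent addition reported growth.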
LmPK inhibitor: blocks Leishmania mexicana pyruvate kinase activity. AID 1721. purified LmPK, Kinase-Glo ATP luminescence, 1 h. Potency, µM (highest dose often 57.5 µM), actives largely listed as inhibitors. 290,000 tested, 0.37% active
Target sequence (Q27686 whole entry, looked up): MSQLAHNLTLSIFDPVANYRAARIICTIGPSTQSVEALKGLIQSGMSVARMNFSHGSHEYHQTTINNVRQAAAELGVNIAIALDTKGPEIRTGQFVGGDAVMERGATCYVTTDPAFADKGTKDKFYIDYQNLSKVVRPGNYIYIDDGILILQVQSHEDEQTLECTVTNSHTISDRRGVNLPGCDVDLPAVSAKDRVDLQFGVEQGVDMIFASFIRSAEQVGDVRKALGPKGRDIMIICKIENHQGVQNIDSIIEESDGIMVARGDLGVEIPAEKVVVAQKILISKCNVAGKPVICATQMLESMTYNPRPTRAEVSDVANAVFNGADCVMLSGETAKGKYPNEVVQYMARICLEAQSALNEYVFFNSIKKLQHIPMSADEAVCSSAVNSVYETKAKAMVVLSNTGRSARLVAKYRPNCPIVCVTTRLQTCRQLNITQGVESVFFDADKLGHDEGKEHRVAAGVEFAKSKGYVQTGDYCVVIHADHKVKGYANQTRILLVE
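Purified LmPK (0.1 nM) with 0.5 mM PEP and 0.1 mM ADP in imidazole buffer pH 7.2 with MgCl2/KCl, 1 h at room temperature. ATP formed was read by luciferase luminescence and normalized to no-enzyme and uninhibited controls.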
Pf growth 48h: inhibits P. falciparum growth in the first generation, 48 h | P. falciparum luciferase growth in erythrocytes, 48 h | Potency, µM (series often up to 28.7 µM), usual class: inhibitors | 310,000 tested, 5.9% active | AID 504832
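Erythrocytes infected with P. falciparum carrying an integrated firefly luciferase reporter (2% hematocrit, 0.1% parasitemia final) were exposed to compounds in RPMI 1640 with 0.5% Albumax at 37 C, 5% CO2. Growth inhibition was scored as reduced luminescence.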
Shiga toxin inh: inhibitors of Shiga toxin in Vero cells; Vero cells, Shiga toxin protein synthesis inhibition reporter; inhibition, % at 38.7 µM; 290,000 tested, 9.2% active; in the data active = inhibition mostly above about 28%, no sharp cut-off; inactive = mostly below about 43%
Cycloheximide cs: counter-screen for Shiga toxin inhibitors: cycloheximide protein synthesis inhibition; 300,000 tested, 12% active; cell reporter, cycloheximide protein synthesis inhibition counterscreen; AID 2314; max response, %; in the data active = max response mostly above about 13%, no sharp cut-off; inactive = mostly below about 14%; also: read at 38.3 µM for the half of the compounds with a filed dose
Of the large screens only hits and unclear results are named; the others gave an inactive call. Unless noted, calls follow the shape of the dose curve; as a rule, active = well fitted inhibition curve with a large enough effect; inconclusive = small, poorly fitted or top-dose-only effect, or another doubt; inactive = no such curve, though single readings can be large or run the other way.

CCN(CC)C1CCN(C(=O)CCc2nnc(CCc3ccccc3)o2)C1 (centres undefined)	none
CN(C)C(=O)CNC(=O)CN1C(=O)NC2(CCCc3sccc32)C1=O (centres undefined)	none
O=C(c1cc2c(ccc3ccccc32)oc1=O)N1CCCC1	none
Cc1ccc(Nc2nc(N)nc(CN3CCN(Cc4ccc5c(c4)OCO5)CC3)n2)c(C)c1	Pf growth 96h inconclusive, Pf growth 48h 12µM
OC(CN(c1ccccc1)c1ccccc1)Cn1cnc2ccccc21 (centres undefined)	Pf growth 48h 12µM
Cc1ccc(NC(=O)CN2C(=O)S/C(=C\c3ccc(-c4cccc(C(=O)O)c4C)o3)C2=O)cc1	none (no result: Pf growth 96h)
O=C(NCCc1ccccn1)/C(=C/c1ccco1)NC(=O)c1ccccc1	Shiga toxin inh 49, Cycloheximide cs 33
CC1=C(c2ccc(NN=C(C#N)C#N)cc2)NNC(=O)C1	none (no result: LmPK inhibitor, Shiga toxin inh, Cycloheximide cs)
Cc1nn(-c2ccccc2)c(Cl)c1CN(C(=O)CCl)c1ccc(Cl)cc1	Pf growth 96h inconclusive
CCC(Sc1ccc2nnc(-c3ccc(OC)c(OC)c3)n2n1)C(=O)O (centres undefined)	Pf growth 96h inconclusive (no result: Pf growth 48h)
COc1ccc(N2CCN(C(CNC(=O)C(C)C)c3ccc4c(c3)OCO4)CC2)cc1 (centres undefined)	Pf growth 48h inconclusive
CCn1cc(C(=O)N(CCC(C)C)c2c(N)n(Cc3ccccc3)c(=O)[nH]c2=O)c(=O)c2ccc(C)nc21	none
CCc1nnc(NS(=O)(=O)c2ccc(NCc3cc(Br)ccc3O)cc2)s1	none
CCOc1ccc2[nH]c(=O)c(CN(CCN3CCCC3)C(=S)Nc3ccccc3OCC)cc2c1	Pf growth 96h inconclusive, Pf growth 48h 6.57µM
O=C(OCc1nnc(-c2ccccc2)o1)c1ccco1	none (no result: Pf growth 96h)
CS(=O)(=O)c1ccc(Cl)c(NC(=O)CSc2nnc(C3CC3)n2C2CC2)c1	none (no result: LmPK inhibitor, Shiga toxin inh, Cycloheximide cs)
CCOC(=O)c1ccc(N2C(=O)c3n[nH]c(-c4ccco4)c3C2c2cccc([N+](=O)[O-])c2)cc1 (centres undefined)	Pf growth 48h 8.3µM
Cc1nn(C)c(C(=O)NC(=S)Nc2ccccc2O)c1Cl	Pf growth 96h inconclusive, Pf growth 48h inconclusive, Cycloheximide cs 10.5
Cc1ccc(-c2cc(-c3cccs3)[nH]n2)c(O)c1	Pf growth 96h inconclusive, Shiga toxin inh 72, Cycloheximide cs 41 (no result: Pf growth 48h)
CC(C)(C)C1CCC(=NNC(=S)NCc2ccccc2)CC1 (centres undefined)	Pf growth 96h inconclusive, Pf growth 48h inconclusive
CCOc1ccccc1NC(=O)COC(=O)c1c(CC)noc1C	none (no result: LmPK inhibitor, Shiga toxin inh, Cycloheximide cs)
CCN1CCN(C2=C(NS(=O)(=O)c3ccc(NC(C)=O)cc3)C(=O)c3ccccc3C2=O)CC1	Pf growth 96h 10µM, Pf growth 48h inconclusive
c1ccc(OCCSc2nnnn2-c2ccccc2)cc1	Shiga toxin inh 55.4, Cycloheximide cs 60.0 (no result: Pf growth 48h)
CCN1CCN(c2ccc(S(=O)(=O)N3CCCCC3)cc2NC(=O)CC(NC(C)=O)c2ccccc2)CC1 (centres undefined)	Pf growth 96h inconclusive (no result: LmPK inhibitor, Shiga toxin inh, Cycloheximide cs)
CCOc1cccc(C2NC(=S)NC(C)=C2C(=O)Nc2ccccc2)c1 (centres undefined)	none
CCOc1ccccc1NC(=O)C1CCN(S(=O)(=O)c2ccc(OC)c(OC)c2)CC1	Pf growth 96h 6.57µM
CC(=O)Nc1nc(-c2ccc3ccccc3c2)cs1	Shiga toxin inh 86.7, Cycloheximide cs 38.0
O=C1c2ccccc2C(=O)C1c1ccc(O)cc1	Pf growth 96h inconclusive, Shiga toxin inh 70.1, Cycloheximide cs 28.5
O=C(CCCNC(=O)c1ccc(Cl)cc1)NCc1ccccc1F	none
c1ccc(NC2=Nc3ccccc3CS2)cc1	Shiga toxin inh 99, Cycloheximide cs 31
CN(CC(O)COc1c(F)cc(Br)cc1F)C1CCCCC1 (centres undefined)	Pf growth 48h 9.28µM
COc1ccc(C2NCCc3c2[nH]c2ccccc32)cc1COc1ccc(F)cc1 (centres undefined)	Pf growth 96h inconclusive, Pf growth 48h inconclusive
CCCCC(=O)OCC(=O)[C@]1(O)Cc2c(O)c3c(c(O)c2[C@H](OC2CC(NC(=O)C(F)(F)F)C(O)C(C)O2)C1)C(=O)c1c(OC)cccc1C3=O (some centres undefined)	Pf growth 96h 2.4µM, Pf growth 48h 3.4µM (no result: LmPK inhibitor, Shiga toxin inh, Cycloheximide cs)
CC1CC(NC(=O)c2c(O)nc3sccn3c2=O)CC(C)(C)C1 (centres undefined)	Pf growth 96h inconclusive, Pf growth 48h 13µM (no result: LmPK inhibitor, Shiga toxin inh, Cycloheximide cs)
COc1ccc(C2=Nc3nc(-c4ccccc4)cn3C(c3ccc(OC)cc3)C2)cc1 (centres undefined)	Pf growth 96h inconclusive, Pf growth 48h 2.94µM
CCN(CCO)c1nc(N2CCCCC2)c2cnn(C)c2n1	Pf growth 96h inconclusive
CCCCn1c(N)c(N(CC(C)C)C(=O)c2cccs2)c(=O)[nH]c1=O	none (no result: LmPK inhibitor, Shiga toxin inh, Cycloheximide cs)
CSc1nnc(-c2ccccc2)o1	none
Cc1ccnc(SCC(=O)c2ccc(Br)cc2)c1C#N	Shiga toxin inh 96, Cycloheximide cs 84
O=C(CCN1C(=O)C2C3CC(C(Br)C3Br)C2C1=O)OCC(=O)c1cccc([N+](=O)[O-])c1 (centres undefined)	none
CCCNC(=O)c1onc(CSc2ccc(Cl)cc2)c1C(=O)NC(C)C	Pf growth 96h 4.65µM, Pf growth 48h 11.7µM (no result: LmPK inhibitor, Shiga toxin inh, Cycloheximide cs)
COc1ccc(NC(=O)CSc2nccn2Cc2ccco2)cc1	Shiga toxin inh 124, Cycloheximide cs 56
O=C(COC(=O)COc1cccc(Br)c1)Nc1ccc(F)cc1F	none (no result: LmPK inhibitor, Shiga toxin inh, Cycloheximide cs)
CC(=O)Nc1cccc2c1C(=O)N(c1ccc(C)cc1)C2=O	Shiga toxin inh 35.2, Cycloheximide cs 15.0
COc1ccc(C(=O)C2CCCN(C(=O)c3cc(C)nc(C)n3)C2)cc1OC (centres undefined)	Shiga toxin inh 50.4
COc1c2c(nc3occc13)C(CC=C(C)C)(OC)C(=O)C=C2 (centres undefined)	none
Cc1cccc(NC(=O)C2CCN(C(=O)c3ccccc3C)CC2)n1	none (no result: LmPK inhibitor, Shiga toxin inh, Cycloheximide cs)
CC(C)(C)[C@H]1CCC(=O)N([C@H](CN=[N+]=[N-])Cc2ccccc2)CC1	Pf growth 96h inconclusive
Cc1ccc(CC(=O)NCc2ccc(Cl)cc2)cc1	none
O=C1CC(NN2CCCCC2)C(=O)N1c1ccccc1 (centres undefined)	Cycloheximide cs 12.6
O=C(NCCc1ccccc1F)C1CCCN1S(=O)(=O)c1ccc2ccccc2c1 (centres undefined)	Pf growth 48h inconclusive, Cycloheximide cs 21.0
COc1ccc(C2CC(=O)N(C)c3ccccc3S2)cc1OC (centres undefined)	Pf growth 96h inconclusive, Shiga toxin inh 149.1, Cycloheximide cs 56.7
CC(C)(C)C1CCC(=NNC(=O)c2ccco2)CC1 (centres undefined)	Pf growth 96h inconclusive, Shiga toxin inh 174.7, Cycloheximide cs 70.5
CC1Oc2cc3c(-c4c(O)cc(O)c5c(O)c6c(cc45)OC(C)C(C)C6=O)c(O)cc(O)c3c(O)c2C(=O)C1C (centres undefined)	Pf growth 96h 0.52µM, Pf growth 48h 0.37µM
CCC(CC)C(=O)Nc1cccc(C(=O)NCc2ccco2)c1	none
NS(=O)(=O)c1ccc(NC(=O)Cn2nc(C(=O)O)c3ccccc3c2=O)cc1	none
CCS(=O)(=O)C1=NSC2=NC(=O)/C(=C\c3ccc(OC(=O)c4ccco4)cc3)C(=N)N21	none
CC1(C)CC(=O)C=C(NNC(=O)c2ccccc2)C1	Pf growth 96h inconclusive, Shiga toxin inh active, Cycloheximide cs 24
CCOC(=O)c1sc(NC(=O)c2ccccc2)cc1C	Pf growth 96h inconclusive, LmPK inhibitor inconclusive, Shiga toxin inh 122, Cycloheximide cs 70 (no result: Pf growth 48h)
COc1ccccc1/C=N/OC(=O)c1ccc(C)cc1	Cycloheximide cs 11.3
O=[N+]([O-])c1ccc(Cl)c(/C=N/n2c(COc3ccccc3)n[nH]c2=S)c1	Pf growth 96h inconclusive
CC(=O)Nc1ccc(Nc2nc(C)c([N+](=O)[O-])c(Nc3ccc(NC(C)=O)cc3)n2)cc1	Pf growth 96h 2.1µM
Cc1ccsc1/C=C(\C#N)C(=O)NCc1ccco1	none
CN(C)c1ccc(/C=C(/C#N)C(=O)NCc2ccccc2)o1	Cycloheximide cs 59
N#Cc1nc(-c2cccs2)oc1NCc1ccc2c(c1)OCO2	none
